# Screens (PubChem)
# D2 PAM-1: D2 dopamine receptor (human) potentiation. 340,000 tested, 0.34% active. HEK293 T-REx D2, calcium flux, EC20 dopamine potentiation. P14416. potentiation, % at 10 µM;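 active = potentiation over 3 SD above the plate norm, cut at about 30% in these data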; also: 0% is about no effect
# Target sequence (P14416 whole entry, looked up): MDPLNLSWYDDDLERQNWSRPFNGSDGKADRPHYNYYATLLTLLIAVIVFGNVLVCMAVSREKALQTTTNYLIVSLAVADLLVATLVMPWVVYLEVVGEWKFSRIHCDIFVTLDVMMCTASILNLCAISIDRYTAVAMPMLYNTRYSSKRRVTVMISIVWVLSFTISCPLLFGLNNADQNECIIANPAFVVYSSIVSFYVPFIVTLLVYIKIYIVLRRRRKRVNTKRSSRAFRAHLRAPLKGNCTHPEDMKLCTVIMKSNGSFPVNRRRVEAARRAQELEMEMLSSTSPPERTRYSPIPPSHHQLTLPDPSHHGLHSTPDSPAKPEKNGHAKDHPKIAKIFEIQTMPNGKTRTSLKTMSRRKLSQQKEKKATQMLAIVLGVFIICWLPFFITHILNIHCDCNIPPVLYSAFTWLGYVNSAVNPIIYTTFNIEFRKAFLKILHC
#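 Tetracycline-induced Hek293 Trex D2 cells, force-coupled to calcium, loaded with no-wash calcium dye. Compound added with 180 s kinetic read for agonism, then EC20 dopamine and a further 180 s read for potentiation.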
# D2 ag-1: agonists of human D2 dopamine receptor (beta-arrestin). P14416. DiscoveRx PathHunter D2 beta-arrestin, luminescence, 90 min; 100% = 57 uM dopamine signal. activation, % (concentration not given with the values). 360,000 tested, 0.084% active. AID 624465; in the data active = activation above about 40%; inconclusive = between about 15% and that limit
#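 Agonist mode: compounds alone added to overnight-plated D2 PathHunter cells for 90 min at 37 C, with 57 uM final dopamine (EC100) defining full response. Beta-arrestin recruitment detected by chemiluminescent reagent, read after 1 h at ambient temperature.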
# D2 antagonist: antagonizes the human D2 dopamine receptor. AID 485344. HEK293 TREx D2 cells, calcium flux, dopamine EC80. P14416. inhibition, % at 10 µM. 340,000 tested, 2% active; in the data active = inhibition above about 30%; inactive = below that, where a call was filed; also: 0% is about no effect
#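 Compounds are added to dye-loaded, induced HEK293 T-REx cells coupled to calcium release via D2; after a 3 min kinetic read an EC80 dopamine stimulus is given and fluorescence is recorded for 3 more min.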
# D2 ag-2: activates the human D2 dopamine receptor; HEK293 T-REx D2 cells, calcium flux agonist mode; AID 485358; 340,000 tested, 0.53% active; P14416; activation, % at 2 µM;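 active = activation over 3 SD above normal in the single-dose calcium agonist read, cut at about 30% in these data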; also: 0% is about no effect
#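 HEK293 Trex D2 cells, tetracycline-induced, o/n 30 C 5% CO2; no-wash Ca dye, RT 30–90 min; 10-cycle baseline, 23 nl cpd added, kinetic Ca read 180 s; agonist hits = positive Ca response.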
# D2 PAM-2: human D2 receptor positive allosteric modulation; DiscoveRx D2 beta-arrestin cells, luminescence, 90 min; 100% = 57 uM dopamine signal; potentiation, % (no concentration beside the values); 360,000 tested, 0.23% active; in the data active = potentiation above about 50%; inconclusive = mostly about 30% to 49%
#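 PathHunter D2 cells, attached overnight at 37 deg C, received compound in DMSO plus dopamine at EC20 (50 nM final) for 90 min at 37 deg C. Beta-arrestin recruitment was read as luminescence after 1 h with detection reagent at ambient temperature.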
# Numbers without * were called inactive; ? = inconclusive; . = not tested or not shown. In the library only some 2.4% were active in any assay of this set; here they are far more common.
SMILES,D2 PAM-1,D2 ag-1,D2 antagonist,D2 ag-2,D2 PAM-2
CCOC(=O)C1(CCOc2ccccc2)CCN(S(=O)(=O)N(C)C)CC1,5.0,7.6,42.9*,0.7,8.6
Cc1coc2c1c(C)cc1oc(=O)c(CC(=O)NCCCCCC(=O)O)c(C)c12,45.6*,1.1,2.4,-0.3,6.7
CCOc1ccc(CCNC(=O)Cn2ncn3nc(-c4ccc(OC)cc4)cc3c2=O)cc1,-1.4,-0.2,-12.0,0.1,-3.0
Cc1ccc(CSC2=NCCN2S(=O)(=O)c2ccc(C)cc2)cc1,.,-1.7,.,.,-7.3
Cn1c(CC(=O)Nc2ccc(Cl)c(Cl)c2)nnc1SCC(=O)Nc1nccs1,8.1,-1.3,-26.0,-0.2,-4.6
O=c1cc(N2CCCCC2)c(-c2ccccc2)nn1Cc1c(Cl)cccc1Cl,15.8,-3.9,31.9*,0.3,-10.3
C=CCN(CC=C)CC(O)CN(c1cc([N+](=O)[O-])ccc1OC)S(=O)(=O)c1ccccc1 (stereo not drawn),-25.2,-0.4,66.1*,1.0,-18.4
COc1ccc(-c2cc3nc(C)c(CCC(=O)N4CCN(c5ccc(F)cc5)CC4)c(C)n3n2)c(OC)c1,7.2,.,.,-0.2,.
Cc1ccccc1NC1=NC(=S)N(CC(N)=O)C12CCOC(C)(C)C2 (stereo not drawn),-8.3,-2.8,44.4*,0.8,-5.7
COc1cc(N=c2c([N+](=O)[O-])nn(-c3ccc4c(c3)OCCO4)n2O)cc(OC)c1,-1.7,9.4,0.7,1.3,68.3*
Cc1ccc(C(C)C)c(OCCN2CCc3ccccc3C2)c1,-15.3,-1.0,-15.1,-0.9,-26.8
COc1ccc(-n2c(Cc3cc(=O)[nH]c(=O)[nH]3)nnc2SCC(=O)Nc2cc(C(F)(F)F)ccc2Cl)cc1,-20.0,-3.3,40.8*,-0.5,-14.6
O=C(Nc1ccccc1)c1ccc2nc(-c3ccco3)c(-c3ccco3)nc2c1,25.5,7.4,1.3,-2.0,?
CCN(C(=O)COC(=O)c1cc(=O)[nH]c2ccccc12)c1c(N)n(Cc2ccccc2)c(=O)[nH]c1=O,.,-3.8,.,.,-3.5
CSc1ccc(C2Nc3cccc4cccc(c34)N2)cc1,7.7,53.9*,-11.1,-0.2,58.3*
CCC(C)(C)NC(=O)C(c1cccn1C)N(Cc1ccc(OC)cc1)C(=O)Cn1nnc2ccccc21 (stereo not drawn),9.4,-0.8,30.5*,0.7,-4.9
CCOC(=O)c1[nH]c(C)c(CCC(=O)N2CCN(c3cc(Cl)ccc3C)CC2)c1C,.,.,.,-0.4,.
O=C(c1ccc(Cl)c(S(=O)(=O)N2CCCCC2)c1)N1CCCCC1,-4.9,-3.6,-8.0,0.1,-12.7
COCCCNC(=O)CCc1c(C)nc2cc(-c3ccc(Cl)cc3)nn2c1C,-3.4,.,.,.,.
O=C(Nc1cccc(S(=O)(=O)N2CCOCC2)c1)C(c1ccccc1)N1CCCCC1 (stereo not drawn),.,-2.0,.,.,-6.4
O=C(Nc1ccccc1C(=O)O)c1cccc(NC(=O)c2ccccc2Cl)c1,-0.2,5.5,17.1,1.2,64.1*
COc1ccc(CNC(=O)c2cnn3c(C)c(Cc4ccc(F)cc4)c(C)nc23)cc1,-15.2,.,.,-0.1,.
CCC(C)c1ccc(NC(=S)N2CCN(c3ccccn3)CC2)cc1 (stereo not drawn),-5.4,3.3,19.5,30.3*,1.9
O=C(CCN1C(=O)S/C(=C\c2ccccc2)C1=O)N1CCCCC1,6.7,-3.2,35.0*,0.2,-6.1
COc1cc(OC)cc(C(=O)N[C@H](C(=O)OCn2nnc3ccccc3c2=O)C(C)C)c1,31.1*,-3.7,-11.8,-0.7,-7.1
SMILES,D2 PAM-1,D2 ag-1,D2 antagonist,D2 ag-2,D2 PAM-2
COc1ccc(N=Cc2c(O)n(-c3cccc(C)n3)c(=O)c3ccccc23)cc1,-2.6,-1.7,32.0*,-0.6,-2.4
O=C(Cn1c2[n+](c3ccc(C(F)(F)F)cc31)CCCCC2)Nc1ccc(Br)cc1,-24.5,-2.6,56.2*,-0.1,-8.9
CCOc1ccc(Oc2ccccc2NC(=O)C2=COCCO2)cc1,5.3,-6.8,37.2*,0.2,-13.7
Cc1cc2c([nH]c3ccccc32)c2c1OC(C)(C)C=C2,13.7,14.7,42.6*,0.1,-13.9
CCCNC(=O)c1ccc2c(c1)N=C(C)c1c(C)ccc(C)c1S2,4.5,.,.,5.7,.
N#CCCSc1ncnc2c1oc1ccccc12,5.2,-1.7,36.2*,0.4,-16.4
O=C(CSc1ccccc1)NNC(=O)c1ccncc1,5.3,-0.2,57.1*,1.0,0.9
O=c1c2c(nc3cc(-c4ccc(Br)cc4)[nH]n13)CCCC2,-27.3,-2.2,54.1*,10.5,-12.5
COc1ccc(-n2nnnc2SCC(=O)c2ccc3c(c2)OCCO3)cc1,34.4*,-4.2,-3.8,0.0,-3.7
CCc1nnc2c3ccccc3nc(N3CCN(c4cc(C)ccc4C)CC3)n12,-1.3,.,.,-1.4,.
Cn1cc(-c2nnnn2-c2ccc(Cl)cc2)c(=O)c2ccccc21,-3.5,-2.5,-9.9,0.1,-7.2
CCc1c(C)c2ccc(O)c(CN3CCN(c4ccccc4)CC3)c2oc1=O,4.3,.,.,-0.8,.
O=C(NCCCn1ccnc1)C(=O)NCC(c1ccco1)N1CCN(c2ccc(F)cc2)CC1 (stereo not drawn),1.4,3.4,6.7,4.5,-11.0
O=C1c2ccccc2C(=O)N1CC1c2ccccc2CCN1S(=O)(=O)c1cnc[nH]1 (stereo not drawn),-3.7,0.7,46.4*,0.8,21.4
Cc1c(C(=O)NC2CCN(Cc3ccccc3)C2)oc2ccc(Br)cc12 (stereo not drawn),-24.7,2.4,37.7*,-0.9,-20.0
O=C(c1ccco1)N1CCN(C(=S)Nc2ccc(F)cc2)CC1,5.9,-1.4,6.1,0.1,-5.3
COc1cccc(CNS(=O)(=O)c2ccc3c(c2)C(C(C)C)C(=O)N3)c1 (stereo not drawn),4.8,.,.,0.3,.
Cc1cccc(C)c1NC(=O)CNC(=O)CN1C(=O)NC2(CCc3ccccc32)C1=O (stereo not drawn),3.7,11.5,33.2*,0.5,-2.2
CC(=O)c1cccc(OCC(O)CN2CCN(S(=O)(=O)c3c(F)cccc3F)CC2)c1 (stereo not drawn),4.4,-3.6,-6.7,0.7,-6.6
CC(CCc1ccccc1)NC(=O)C(=O)Nc1ccccc1 (stereo not drawn),5.6,-0.4,72.3*,-0.2,-11.9
O=C(COC(=O)c1ccc([N+](=O)[O-])o1)NC1CCS(=O)(=O)C1 (stereo not drawn),8.2,5.8,33.4*,0.2,?
CN1CCC(=C2c3ccccc3C=Cc3ccccc32)CC1,-28.5,-5.2,77.1*,3.0,11.3
COc1ccc(C2=NC(C)(C)N(CC(=O)Nc3cccc(C)c3)C2=O)cc1,2.5,.,.,-0.4,.
O=C(NCc1ccc2c(c1)OCO2)C(=O)NCC1CCCO1 (stereo not drawn),4.5,-2.8,9.6,0.1,-6.7
CC(=O)c1c(C)[nH]c(C(=O)Nc2nc(-c3ccc(Cl)cc3)cs2)c1C,11.4,1.7,-9.1,-2.7,-0.5
